# Measurements reported in PubChem BioAssay (NCI).
# About 83,000 compounds went through this panel and 20% of them were active in at least one assay; those are over-represented in the sample as a whole.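 For each line, cells grew in 96-well plates with the test compound present at a single concentration for 48 hours.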 A number with no mark means an inactive call. The source made the active and inactive calls.
# Test system: OVCAR-3 ovarian
# Assay: NCI-60 one-dose screen, 48 h (100 = growth as untreated, 0 = no growth, -100 = all killed)
# Conditions: 10 µM unless noted
# Procedure: Growth inhibition of the OVCAR-3 human tumor cell line is measured as a screen for anti-cancer activity. Cells are grown in 96 well plates and exposed to the test compound for 48 hours. Compounds are tested at a single concentration, which is 10^-5 M for most compounds. The reported endpoint is percent growth (GI% or GIPRCNT), where numbers from 0 - 100% represent growth inhibition, and numbers from -100% - 0 represent cell death. For example, a value of 40 represents 60% growth inhibition. A value of 0 means no net growth occurred over the course of the experiment. A value of -40 indicates 40% of cells at the beginning of the experiment died by the end of the experiment. A value of -100 means all cells are dead at the end of the experiment.
# NCI-60 Human Tumor Cell Lines Screen was performed using the standard one-dose NCI protocol, which is described in more detail at https://dtp.cancer.gov/discovery_development/nci-60/default.htm.
# Compounds with GIPRCNT values below 10 were considered active. Activity score was based on GIPRCNT using the following formula: […]
# Score is 0 for GIPRCNT values of 100 or above, 50 for GIPRCNT values of 0, and 100 for GIPRCNT values of -100.
row,Compound,growth
1,CCOC(=O)c1c(C(F)(F)F)n([O-])c2ccc(Cl)cc2[n+]1=O,-70.5% (active)
2,COc1cc(C2=NN(C=O)C(c3cccc(Nc4ccnc5cc(C(F)(F)F)ccc45)c3)C2)cc(OC)c1OC (stereo not given),54.6%
3,C=CCn1c(SCC(=O)Nc2ccc(C(=O)/C=C/c3cc(OC)c(OC)c(OC)c3)cc2)nnc1-c1ccc(Cl)cc1,-41.9% (active)
4,COc1ccc(C(=O)c2cc(OC)c(C)c(OC)c2)cc1OC(=O)CCl,-8.39% (active)
5,C=C(C)[C@@H]1CC[C@]2(C(N)=O)CC[C@]3(C)[C@H](CC[C@@H]4[C@@]5(C)CCCNC(C)(C)[C@@H]5CC[C@]43C)[C@@H]12,88.8%
6,COC(=O)c1cncc(C(=O)Nc2ccc(-n3cnc4ccccc43)cc2)c1,108%
7,COc1ccc(/C=C(/C(=O)N2CCN(Cc3ccccc3)CC2)c2cc(OC)c(OC)c(OC)c2)cc1O,30.8%
8,O=C(Nc1nc(-c2ccccc2Cl)cs1)c1cc(-c2ccc(Br)cc2)nc2ccccc12,47%
9,CCCCC(=O)Nc1c(C(=O)Nc2ccccc2)sc2nc3c(cc12)C(OC(=O)CCCC)CCC3 (stereo not given),102%
10,Cc1ccc(C2CC(c3ccc(Nc4nc(NCCO)nc(NCCO)n4)cc3)=NN2c2ccc(Cl)cc2)cc1 (stereo not given),45.7%
11,Cc1ccccc1NC(=O)c1sc2nc(C)c(C(C)O)cc2c1N (stereo not given),27.8%
12,CC1(c2ccccc2Cl)NC(=O)NC1=O (stereo not given),106%
13,COc1ccc(/C=C/C(=O)c2ccc(NC(=O)CSc3nnc(-c4ccc(OC)c(OC)c4)n3-c3ccccc3)cc2)cc1,59.8%
14,COc1cc(NC(=O)COc2cc(C)nc3ccc(OC)cc23)cc(OC)c1,98.9%
15,CC[C@H](Nc1ncnc2nc[nH]c12)c1nc2cccc(CC(=O)c3ccc(C(=O)NO)cc3)c2c(=O)n1-c1ccccc1,76.9%
16,CSc1cccc(NC(=O)Nc2nc3c(C)cccc3s2)c1,117%
17,CCOC(=O)c1cnn(-c2nc(-c3ccc(F)cc3)c(C#N)c(N3CCOCC3)n2)c1N,113%
18,COc1cc([C@H](C)c2ccc3ccccc3c2)cc(OC)c1OC,-19.7% (active)
19,COc1ccc(-c2cc(C(=O)N3N=C(c4ccc(N)cc4)CC3c3ccc(OC)cc3)c3cc(OC)ccc3n2)cc1 (stereo not given),22%
20,COc1cc(NCC(=O)Nc2cc(Nc3ccc(C)cc3)ncn2)c(Cl)c(OC)c1Cl,84.3%

row,Compound,growth
1,Cc1cnc(SCc2ccc(Cl)cc2Cl)nc1Nc1ccc(Cl)c(Cl)c1,99.6%
2,O=C1CS/C(=N/c2nnc(-c3ccc(O)cc3)s2)N1,107%
3,Cc1nccc2c3ccc(OCc4cn(-c5ccccc5)nn4)cc3n(CCCc3ccccc3)c12,68.6%
4,COc1cccc(NC(=O)Nc2ccc(Nc3ncnc4[nH]c(C)c(C)c34)cc2)c1,113%
5,COc1cc(C2=NN(c3ccccc3)C(c3cccc(Nc4ccnc5cc(C(F)(F)F)ccc45)c3)C2)cc(OC)c1OC (stereo not given),88.1%
6,c1ccc(Sc2ncccn2)nc1,102%
7,CC(C)(C)c1nc2c(s1)c1nc(N)ncc1c1ccc(NS(=O)(=O)c3c(F)cccc3F)c(F)c12,80.7%
8,NC[C@@H]1CCN(c2cc3c(cc2F)c(=O)n(N)c(=O)n3Cc2ccc(-c3ccccc3)cc2)C1,96.4%
9,C[C@]12CC[C@@H]3c4ccc(O)cc4CC[C@H]3[C@@H]1C[C@H](O)C2,73.2%
10,C#CCN(CCCOc1ccc(Cl)cc1Cl)CCCSC(=O)CCCCCN1/C(=C\C=C2/CCCC(/C=C/C3=[N+](CCCCCC(=O)[O-])c4ccccc4C3(C)C)=C2Cl)C(C)(C)c2ccccc21,1.44% (active)
11,Cc1ccc(C(=O)/C(=C/c2ccc([N+](=O)[O-])cc2)S(=O)Cc2ccccc2)cc1 (stereo not given),0.0452% (active)
12,Cc1ccc(SC2c3ccc(C)cc3Oc3nc(N)c(C#N)c(N)c32)cc1 (stereo not given),55.2%
13,COC1=CC=CC2(OC)C3(O)CCCc4cccc(c43)N3C(=O)COC132 (stereo not given),109%
14,CC1CCN(CCCCCOc2ccc3oc4cc(Cl)ccc4c(=O)c3c2)CC1,73.3%
15,CNc1cccc2c1C(=O)c1cccc(N)c1C2=O,32.2%
16,O=C(C[n+]1cccc2cc(Cl)ccc21)c1ccc2c(c1)CCCC2,0.868% (active)
17,O=C1NN(c2ccccc2)C(c2ccc(Cl)cc2)N2CCC[C@H]12 (stereo not given in full),93.4%
18,COc1ccc(/C=C/C(=O)/C=C(/C=C/c2ccc(OC)c(OC)c2)OB(F)F)cc1OC,-8.63% (active)
19,Cc1c(Br)cccc1NC(=O)c1sc2nc3c(cc2c1N)CN(Cc1ccccc1)CC3,-7.95% (active)
20,COc1ccc2nc(-c3ccc(Cl)cc3)cc(-c3nnc(SC/C(=N/O)c4ccccc4)o3)c2c1,34%
